# Bioassay records as filed in PubChem BioAssay.
# HCMV antiviral: human cytomegalovirus inhibition; HFF cells, HCMV-luciferase reporter, 72 h; stronger effect = lower value; activity change, negative = inhibition, % at 57.5 µM; 410,000 compounds, 4.5% hits; in the data active means activity change below about -60%; inconclusive means no clear call, values can overlap the other calls; inactive means above about -39%
#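 Steps: HFFs plated, 16 h 37C; compounds added; HCMV-luciferase added to MOI 1 PFU/cell; 72 h 37C; OneGlo reagent, 5 min room temperature; luminescence read, normalized to controls.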
# VACV Venus inh: vaccinia inhibition (Venus reporter) | Vaccinia virus Venus reporter expression, fluorescence | 330,000 compounds, 0.46% hits | AID 720580 | Potency, µM (top dose mostly 36.5 µM), for the others: at the top dose activity change, negative = inhibition, hits mostly inhibitors; calls by dose curve; tested in A549 cells; further: potency means the concentration at half of the fitted maximal effect; nearly all actives have a fitted effect of over 30% in size
# Lassa entry inh: Lassa virus entry inhibition. Potency, µM (series often up to 37.9 µM), for the others: top-dose activity change, negative = inhibition, hits mostly inhibitors. Lassa virus pseudotype entry inhibition, cell reporter. 300,000 compounds, 1.2% hits; calls by dose curve; tested in HEK293 cells; further: potency means the concentration at half of the fitted maximal effect; nearly all actives have a fitted effect of over 50% in size
# Vaccinia mCherry: inhibitors of vaccinia virus infection (mCherry reporter signal) | Vaccinia virus mCherry reporter infection, fluorescence | Potency, µM (series often up to 36.5 µM), inactives show at the highest dose activity change, negative = inhibition, usual class: inhibitors | 310,000 compounds, 0.63% hits | AID 720579; calls by dose curve; tested in A549 cells; further: potency means the concentration at half of the fitted maximal effect; nearly all actives have a fitted effect of over 35% in size
# FMDV inh: antivirals against foot and mouth disease virus; 410,000 compounds, 1.2% hits; Potency, µM (doses to about 57.9 µM), for the others: top-dose activity change, negative = inhibition, hits mostly inhibitors; FMDV antiviral cell-based qHTS; calls by dose curve; tested in HEK293T cells; further: read-out not given here; potency means the concentration at half of the fitted maximal effect; nearly all actives have a fitted effect of over 45% in size
# Marburg entry inh: blocks Marburg virus binding to or entry into cells | Marburg virus pseudotyped entry inhibition, cell reporter | Potency, µM (titrated, usually from 37.8 µM), without a hit: at the top dose activity change, negative = inhibition, hits mostly inhibitors | 300,000 compounds, 1.8% hits | AID 540276; calls by dose curve; tested in HEK293 cells; further: potency means the concentration at half of the fitted maximal effect
# Numbers without * were called inactive; i = inactive; ? = inconclusive; nt = no result given; [ ] = dose if it differs, or a comment. Only some compounds are listed: those with a hit (about 6.5% of all), similar ones and a draw of the others. On the % scale 0 is the no-effect control and ±100 the full control effect.
SMILES,HCMV antiviral,VACV Venus inh,Lassa entry inh,Vaccinia mCherry,FMDV inh,Marburg entry inh
CC1(c2ccc3ccccc3c2)NC(=O)N(CC(=O)Nc2cccc(S(=O)(=O)N3CCOCC3)c2)C1=O (stereo not given),?,-4%,0%,-19%,35µM*,?
Cc1cnc(CNc2ncnc3ccc(-c4cccc(C#N)c4)cc23)cn1,nt,17%,nt,13%,-15%,nt
COc1cccc(C(C)(O)c2nc(-c3ccc(S(C)(=O)=O)cc3)cs2)c1 (stereo not given),-86*,-10%,nt,9%,?,nt
COc1ccc(-c2nc(CCl)cs2)cc1,-36,nt,nt,nt,15%,nt
CCOC(=O)c1c(C)[nH]c(C(=O)C(C)Cl)c1C (stereo not given),1,?,-11%,?,-14%,?
CCOC(=O)C1=C(C)N(CCCC(=O)O)C(=O)NC1c1ccccc1OS(=O)(=O)c1ccc([N+](=O)[O-])cc1 (stereo not given),-100*,?,nt,?,-1%,nt
O=C(c1cc(-c2ccncc2)nc2ccccc12)N1CCN(c2ccc(N3CCOCC3)nn2)CC1,99,-16%,44%[14.3 µM],i,-18%,15µM*
CN(C)Cc1nc2ccccc2c(=O)n1Cc1nc(-c2cc3ccccc3o2)cs1,7,-21%,-2%,-2%,-28%,11µM*
CCCOc1ccc(Oc2nc(NCC(C)C)nc(N3CCOCC3)n2)nn1,142,-11%,7%[46.1 µM],-14%,-1%,-1%[46.1 µM]
O=C(N/N=C/c1cccnc1)c1ccccc1,?,nt,nt,nt,0%,nt
CCC(C(=O)Nc1ccc2c(c1)OCCO2)n1c(=O)[nH]c2ccccc2c1=O (stereo not given),-73*,-19%,22%[46.1 µM],-12%,-2%,15%[46.1 µM]
COc1ccc(S(=O)(=O)N2CCC(C)CC2)cc1OC,19,nt,nt,nt,18%,nt
Cc1ccc2c(c1)Oc1ccc(NC(=O)CCl)cc1C(=O)N2,-88*,-21%,?,-27%,14µM*,?
CCOC(=O)C(CC)Sc1ccc2nnc(CCNS(=O)(=O)c3ccccc3)n2n1 (stereo not given),-103*,7%,-27%[46.1 µM],i,1%,0%[46.1 µM]
Cc1c(C(=O)Nc2ccc(F)cc2)oc2ccc(S(=O)(=O)N3CCCCCC3)cc12,-31,-30%,-7%[46.1 µM],-26%,28µM*,nt
CCOC(=O)C1=CCN(S(=O)(=O)c2ccc([N+](=O)[O-])cc2)C1c1ccc(C)cc1 (stereo not given),2,nt,nt,nt,nt,nt
O=C(CCS(=O)(=O)c1nc(-c2cccs2)cc(C(F)(F)F)n1)Nc1ccc(Br)cc1,-98*,-16%[7.34 µM],-24%[46.1 µM],-12%[7.34 µM],40µM*,?
O=C(NC1CCCCC1)c1ccc(-c2cccc([N+](=O)[O-])c2)o1,-69*,nt,nt,nt,53%,nt
O=C(NCc1ccccc1)c1c(Cl)nc(Cl)c(Cl)c1Cl,-84*,?,-26%,-9%,-14%,?
O=C(CSc1ncnc2sc3c(c12)CCCCC3)NCc1ccco1,-9,-22%,?,-29%,5%,?
Cc1c(O)ccc2c(-c3ccccc3)cc(=O)oc12,-71*,nt,nt,nt,-26%,nt
CC(C)[C@@H]1Cc2[nH]c(=S)[nH]c(=O)c2[C@H](C)O1,3,0%,nt,38%,-20%,nt
CC(=O)Nc1cccc(NC(=O)c2cc(-c3cccnc3)nc3ccc(Cl)cc23)c1,2,-6%,?,-10%,?,?
CC(Oc1ccccc1)C(=O)Nc1nc(-c2ccncc2)cs1 (stereo not given),-19,nt,nt,nt,-1%,nt
C/C=C/c1ccc2oc(-c3ccc(O)cc3)c(C)c2c1,nt,nt,nt,nt,29%,nt
SMILES,HCMV antiviral,VACV Venus inh,Lassa entry inh,Vaccinia mCherry,FMDV inh,Marburg entry inh
CCOc1ccccc1-c1noc(CSc2nnc(-c3ccccc3)n2-c2ccc(F)cc2)n1,8,-7%,?,-19%,0%,?
CN(C)c1ccc(/C=C/c2ccnc3c(N)cccc23)cc1,nt,-12%,nt,-18%,nt,nt
CCOCCCn1c(=N)c(C(=O)NCc2ccco2)cc2c(=O)n3ccccc3nc21,-10,7%,-4%[46.1 µM],13%,-5%,?
CCOc1ccc(-c2cn3ccccc3n2)cc1,22,?,?,i,-67%,3.5µM*
C/C(=C\C(=O)c1ccccc1)NNC(=O)c1ccc(Cl)cc1,-73*,17%,?,i,2%,3%[46.1 µM]
CCc1nnc(N/N=C/c2c(C)[nH]c3ccccc23)n1N,-90*,?,nt,?,12%,-26%[46.1 µM]
CCOC(=O)C1CCCN(C(=O)c2cnn(-c3ncc4c(n3)-c3ccccc3CCC4)c2C2CC2)C1 (stereo not given),nt,0%,nt,-2%,44%,nt
